Inconclusive results are not listed. Entries that show only a call come without a potency. Calls of active or inactive are those of the source. The call rests on the fitted dose curve; in most records, active means well fitted curve in the direction sought with a large enough effect; inconclusive means small, poorly fitted or top-dose-only effect, or another doubt; inactive means no such curve, though single readings can be large; an effect the other way counts as inactive or inconclusive.
Experiments:
[1] = Quantitative High-Throughput drug screen in 47 multiple myeloma cell lines against the NCATS MIPE library collection: NCIH929_DSMZ cell viability assay (AID 1918978); further: nearly all actives have a fitted effect of over 35% in size
Outline: (§1)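 Inhibition of viability over 48 h was scored by ATP content (CellTiter-Glo) in 500-cell wells. Zero and full viability were defined by media-only and DMSO-only wells.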

[2] = Quantitative High-Throughput drug screen in 47 multiple myeloma cell lines against the NCATS MIPE library collection: MM1S_ATCC cell viability assay (AID 1918980); further: nearly all actives have a fitted effect of over 45% in size
Outline: as §1

[3] = Quantitative High-Throughput drug screen in 47 multiple myeloma cell lines against the NCATS MIPE library collection: KMS28PE_JCRB cell viability assay (AID 1918983); further: nearly all actives have a fitted effect of over 35% in size
Outline: as §1

[4] = Quantitative High-Throughput drug screen in 47 multiple myeloma cell lines against the NCATS MIPE library collection: KMS34_JCRB cell viability assay (AID 1918985); further: nearly all actives have a fitted effect of over 40% in size
Outline: as §1

[5] = Quantitative High-Throughput drug screen in 47 multiple myeloma cell lines against the NCATS MIPE library collection: OCIMY1_PLB cell viability assay (AID 1918979); further: nearly all actives have a fitted effect of over 35% in size; on viability: series mostly up to about 46 µM
Outline: as §1

[6] = Quantitative High-Throughput drug screen in 47 multiple myeloma cell lines against the NCATS MIPE library collection: L363_DSMZ cell viability assay (AID 1918984); further: nearly all actives have a fitted effect of over 40% in size
Outline: as §1

[7] = Quantitative High-Throughput drug screen in 47 multiple myeloma cell lines against the NCATS MIPE library collection: MM1R_ATCC cell viability assay (AID 1918981); further: nearly all actives have a fitted effect of over 35% in size
Outline: as §1

[8] = Quantitative High-Throughput drug screen in 47 multiple myeloma cell lines against the NCATS MIPE library collection: LP1_DSMZ cell viability assay (AID 1918982); further: nearly all actives have a fitted effect of over 35% in size
Outline: as §1
Potency means the concentration at half of the fitted maximal effect.

| SMILES | Potency [1] | Potency [2] | Potency [3] | Potency [4] | Potency [5] | Potency [6] | Potency [7] | Potency [8] |
| --- | --- | --- | --- | --- | --- | --- | --- | --- |
| CC(=O)[C@H]1CC[C@H]2[C@@H]3CCC4=CC(=O)CC[C@]4(C)[C@H]3CC[C@]12C | inactive | 3.72 µM (active) | inactive | inactive | – | – | – | – |
| CC(C)OC(=O)C(C(=O)OC(C)C)=C1SC=CS1 | inactive | – | inactive | – | inactive | inactive | – | – |
| CCC(C)(C)c1ccc(CC(C)CN2C[C@@H](C)O[C@@H](C)C2)cc1 (stereo not given in full) | inactive | – | – | – | – | – | – | – |
| COC(=O)Nc1nc2ccc(C(=O)c3ccccc3)cc2[nH]1 | 3.72 µM (active) | 3.72 µM (active) | 1.87 µM (active) | 0.935 µM (active) | 0.833 µM (active) | – | 1.66 µM (active) | 1.87 µM (active) |
| Cc1noc(NS(=O)(=O)c2ccc(N)cc2)c1C | inactive | – | inactive | – | inactive | – | – | inactive |
| O=c1oc2c(O)c(O)cc3c(=O)oc4c(O)c(O)cc1c4c23 | inactive | – | inactive | – | inactive | – | inactive | – |
| COc1cc2c(Nc3ccc(Br)cc3F)ncnc2cc1OCC1CCN(C)CC1 | 8.33 µM (active) | 23.5 µM (active) | 16.6 µM (active) | – | – | – | 23.5 µM (active) | – |
| CCn1cc(C(=O)O)c(=O)c2cc(F)c(N3CCNCC3)nc21 | – | – | – | – | – | inactive | – | – |
| CN(C)CCc1c[nH]c2ccc(C[C@H]3COC(=O)N3)cc12 | inactive | – | – | inactive | inactive | inactive | inactive | inactive |
| CO[C@@H]1[C@@H](OC(N)=O)[C@@H](O)[C@H](Oc2ccc3c(O)c(NC(=O)c4ccc(O)c(CC=C(C)C)c4)c(=O)oc3c2C)OC1(C)C | – | – | 4.69 µM (active) | 1.48 µM (active) | inactive | – | 8.33 µM (active) | inactive |
| CC(=O)[C@H]1CC[C@H]2[C@@H]3CC=C4C[C@@H](O)CC[C@]4(C)[C@H]3CC[C@]12C | inactive | inactive | inactive | inactive | inactive | – | – | inactive |
| CS(=O)(=O)c1ccc([C@@H](O)[C@@H](CO)NC(=O)C(Cl)Cl)cc1 | – | 7.43 µM (active) | inactive | – | inactive | – | – | – |
| NC(=O)c1cccc(N)c1 | 16.6 µM (active) | – | inactive | inactive | inactive | – | inactive | inactive |
| O=S(=O)(c1cccc2cnccc12)N1CCCNCC1 | – | – | 18.7 µM (active) | – | inactive | – | inactive | inactive |
| O=C(O)c1ccc(-n2nc(-c3ccccc3O)nc2-c2ccccc2O)cc1 | – | – | inactive | – | – | – | – | – |
| CCOC(=O)c1ccc(C#Cc2ccc3c(c2)C(C)(C)CCS3)nc1 | – | – | – | inactive | inactive | inactive | – | – |
| COCCCOc1cc(C[C@@H](C[C@H](N)[C@@H](O)C[C@H](C(=O)NCC(C)(C)C(N)=O)C(C)C)C(C)C)ccc1OC | inactive | 0.0743 µM (active) | inactive | inactive | – | inactive | inactive | inactive |
| O=C(O)c1cc(=O)[nH]c(=O)[nH]1 | inactive | inactive | 5.9 µM (active) | inactive | – | inactive | inactive | inactive |
| CN(C)CCc1c[nH]c2ccc(CS(=O)(=O)N3CCCC3)cc12 | inactive | – | – | inactive | inactive | – | – | inactive |
| C[C@@H](CN1CC(=O)NC(=O)C1)N1CC(=O)NC(=O)C1 | 16.6 µM (active) | 3.32 µM (active) | – | inactive | – | 2.96 µM (active) | – | inactive |
| CC1=C(C(=O)O)N2C(=O)[C@@H](NC(=O)C(N)c3ccccc3)[C@H]2SC1 (stereo not given in full) | inactive | – | inactive | – | inactive | – | inactive | inactive |
| CC[C@H](NC(C)C)[C@H](O)c1ccc(O)c2[nH]c(=O)ccc12 | inactive | 0.235 µM (active) | inactive | – | inactive | inactive | 0.59 µM (active) | inactive |
| CNC1CCCN(c2c(F)cc3c(=O)c(C(=O)O)cn(C4CC4)c3c2OC)C1 (stereo not given) | 1.48 µM (active) | 11.8 µM (active) | inactive | – | inactive | – | inactive | inactive |
| COC(c1ccccc1)(c1ccccc1)[C@H](Oc1nc(C)cc(C)n1)C(=O)O | inactive | – | inactive | inactive | inactive | – | inactive | – |
| O=P(O)(O)C(O)(Cc1cccnc1)P(=O)(O)O | inactive | inactive | inactive | – | inactive | inactive | – | inactive |

From PubChem BioAssay (NCATS)
